Experiment [1] concerns the target Alpha-bungarotoxin (Bungarus multicinctus) (UniProt P60615). Kind of experiment: alpha-bungarotoxin binders on microarray, profiling panel, artefact control for SMM control protein annotation, biochemical, small-molecule microarray, Alexa647 label, 635/667 nm fluorescence (AID 1117). To be noted: alpha-BTX-A647 binding fluorescence, higher = more signal.
In experiment [2] the test system is XIP peptide (Xip251-270) binding. Kind of experiment: small-molecule binders of XIP peptide, primary screen, biochemical, small-molecule microarray, fluorescence 635/667 nm, 0.1 µg/mL protein (AID 1182). To be noted: fluorescent protein binding, 635 nm, higher = more signal, called active from +8 up or from −8 down.
A further experiment concerns XIP peptide (Xip251-270). Kind of experiment: small-molecule binders of XIP peptide, primary screen, biochemical, small-molecule microarray, fluorescence 635/667 nm, 0.5 µg/mL protein (AID 1183). Conditions: small-molecule microarray binding, fluorescence 635 nm; higher = more signal.
Experiment [3] is described as follows: Plasmodium falciparum growth inhibition, primary screen, strain 3D7, DAPI fluorescence, 100 nL (AID 1184).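 Also: parasites grown inside human red blood cells in medium with human serum.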 Conditions: P. falciparum 3D7 growth, 3 d, higher = more signal.
For experiment [4], the target named is Homeobox protein Hox-A13 (Mus musculus) (UniProt Q62424). As to the kind of experiment: inhibitors of HoxA13-DNA binding, primary screen, biochemical, fluorescence polarization, labeled oligonucleotide (AID 1185). Conditions: 15 min, higher = more signal, called active from +8 up or from −8 down. A general note: In fluorescence polarisation assays a small probe gives low polarisation when free and higher when bound to something large.
Sequence of Homeobox protein Hox-A13 (Mus musculus) (Q62424 whole entry, looked up): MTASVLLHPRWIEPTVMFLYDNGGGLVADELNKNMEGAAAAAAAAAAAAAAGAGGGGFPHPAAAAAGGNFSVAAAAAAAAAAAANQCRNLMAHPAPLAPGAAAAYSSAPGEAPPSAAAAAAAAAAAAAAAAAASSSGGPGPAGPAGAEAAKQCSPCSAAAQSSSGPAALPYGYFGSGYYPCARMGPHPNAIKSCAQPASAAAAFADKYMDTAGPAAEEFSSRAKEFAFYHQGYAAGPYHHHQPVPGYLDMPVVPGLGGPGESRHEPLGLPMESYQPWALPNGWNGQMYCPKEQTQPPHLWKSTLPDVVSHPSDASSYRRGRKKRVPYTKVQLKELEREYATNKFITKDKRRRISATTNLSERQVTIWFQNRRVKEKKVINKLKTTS

The nature of experiment [5]: inhibitors of hydroxyurea-induced Chk1 phosphorylation, primary screen, imaging, HeLa, phospho-Chk1 antibody, percent positive cells (AID 1186). Conditions: hydroxyurea-induced phospho-Chk1 immunofluorescence imaging, higher = more signal.
The nature of experiment [6]: inhibitors of hydroxyurea-induced Chk1 phosphorylation, primary screen, imaging, HeLa, phospho-Chk1 nuclear intensity (AID 1187). To be noted: hydroxyurea-induced phospho-Chk1 immunofluorescence imaging, higher = more signal.

Molecules are shown by their SMILES. Activity calls are given as the source filed them. Unless noted, no rule for the calls is given here.

Sequence of Alpha-bungarotoxin (Bungarus multicinctus) (P60615 whole entry, looked up): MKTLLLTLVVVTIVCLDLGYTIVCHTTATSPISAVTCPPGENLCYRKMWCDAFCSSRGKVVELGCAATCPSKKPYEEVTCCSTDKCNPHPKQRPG

For the molecule `Cc1ccc(N2C(=O)c3ccccc3[C@](C)(C(=O)NCC(F)(F)F)[C@@H]2c2ccc(CO)cc2)nc1`, the composite z-score in experiment [1] is -1.58; in experiment [2], -0.0838 (inactive); in the experiment with XIP peptide (Xip251-270), -0.964. The z-score in experiment [3] is -1.36; in experiment [4], -1.16 (inactive); in experiment [5], -0.326 (inactive); in experiment [6], -0.277 (inactive).

Regarding `O=c1n(-c2ccccc2)c(=O)n2n1CC(COc1ccccc1)=C1[C@@H](CCc3ccccc3)OB(O)C[C@@H]12`, the composite z-score in experiment [1] is 1.17; in experiment [2] it was 1.45 (inactive); with XIP peptide (Xip251-270) it was -0.0257. For the same molecule, the z-score is -1.02 in experiment [3], -6.66 (inactive) in experiment [4], -0.337 (inactive) in experiment [5] and -0.175 (inactive) in experiment [6].

As to `C#CCOc1ccc(C[C@H]2C(=O)O[C@H](Cc3ccccc3)[C@H](/C=C/C3CC3)N2CC#C)cc1`, the composite z-score was 0.0192 in experiment [1], 0.294 (inactive) in experiment [2] and -0.237 in the experiment with XIP peptide (Xip251-270). The z-score in experiment [3] was -1.13; in experiment [4] it was -0.167 (inactive); in experiment [5], -0.54 (inactive); in experiment [6], -0.582 (inactive).

As to `NC(=O)N1C(=O)C2C(C1=O)C1C=C(c3ccc(CO)cc3)C2C(C2CC2)N1Cc1cc2c(cc1Br)OCO2` (stereo unspecified), the composite z-score in experiment [1] is 0.55; in experiment [2], 1.06 (inactive); in the experiment on XIP peptide (Xip251-270), -0.673. Moreover, the z-score in experiment [3] was -2.14; in experiment [4], -3.21 (inactive); in experiment [5], -0.136 (inactive); in experiment [6], -0.279 (inactive).

Consider `O=C1O[C@H](c2ccccc2)[C@H](c2ccccc2)N2[C@H]1[C@@H](C(=O)Nc1nc3ccccc3s1)[C@]1(C(=O)Nc3ccc(C#CCCO)cc31)[C@H]2c1ccccc1OCCO`, for which the composite z-score in experiment [1] was 1.97; in experiment [2], 1.52 (inactive); with XIP peptide (Xip251-270), 0.732. In addition, the z-score in experiment [3] is -2.23; in experiment [4], 2.73 (inactive); in experiment [5], 0.288 (inactive); in experiment [6] it was 0.492 (inactive).

With `COc1ccc(/C=C/C(=O)c2cccc(OCC(=O)OC(C)(C)C)c2)cc1`, the composite z-score in experiment [1] was 0.45; in experiment [2], 0.401 (inactive); in the experiment on XIP peptide (Xip251-270) it was 0.247. Further, the z-score in experiment [3] was -0.732; in experiment [4], -3.31 (inactive); in experiment [5] it was -0.0499 (inactive); in experiment [6] it was 0.373 (inactive).

Take `CC(C)CNC(=O)[C@@H]1c2ccccc2C(=O)N(Cc2ccc(OC(F)(F)F)cc2)[C@H]1c1ccc(CO)cc1`: the composite z-score was 1.74 in experiment [1], 0.0114 (inactive) in experiment [2] and 0.762 in the experiment with XIP peptide (Xip251-270). For the same molecule, the z-score was -0.192 in experiment [3], -2.67 (inactive) in experiment [4], -0.919 (inactive) in experiment [5] and -1.36 (inactive) in experiment [6].

On to `[N-]=[N+]=Nc1ccccc1[C@H]1OC(c2ccc(OCCCO)cc2)=N[C@@]1(Cc1ccccc1)C(N)=O`, for which the composite z-score in experiment [1] is 3.09; in experiment [2] it was 1.05 (inactive); in the experiment with XIP peptide (Xip251-270), 0.657. Also, the z-score was -1.96 in experiment [3], -3.95 (inactive) in experiment [4], -0.313 (inactive) in experiment [5] and -0.179 (inactive) in experiment [6].

With `C=CCOC(=O)[C@H]1[C@@H]2C(=O)O[C@@H](c3ccccc3)[C@@H](c3ccccc3)N2[C@@H](c2ccc(OCCOC(=O)[C@H]3C[C@H]4C(=O)N5CCC[C@H]5C(=O)N4[C@H]3c3cccc(OCCO)c3)cc2)[C@]12C(=O)Nc1ccccc12`, the composite z-score in experiment [1] is 1.64; in experiment [2], 1.33 (inactive); in the experiment on XIP peptide (Xip251-270) it was 0.809. Further, the z-score in experiment [3] was -1.9; in experiment [4] it was 1.42 (inactive); in experiment [5], 0.217 (inactive); in experiment [6], 0.5 (inactive).

Take `COCCOC(=O)N1C(=O)[C@@]2(c3cc(C#CC4(O)CCCCCC4)ccc31)[C@H](C(=O)NC[C@H](O)c1ccccc1)[C@H]1C(=O)O[C@H](c3ccccc3)[C@H](c3ccccc3)N1[C@@H]2c1ccccc1OCCO`: the composite z-score in experiment [1] was 1.45; in experiment [2] it was 0.551 (inactive); in the experiment on XIP peptide (Xip251-270), 0.751. The z-score is -2.11 in experiment [3], -0.371 (inactive) in experiment [4], 0.462 (inactive) in experiment [5] and 0.992 (inactive) in experiment [6].

In the case of `CC(=O)NCCCC[C@@H]1NC(=O)[C@@H]2C[C@H](C(=O)O)[C@H](c3cccc(OCCO)c3)N2C1=O`, the values for the composite z-score (in experiment [1]; in experiment [2]; in the experiment with XIP peptide (Xip251-270)) were 1.03, 1.41 (inactive) and 1, respectively. Further, the z-score in experiment [3] is -0.313; in experiment [4], 0.294 (inactive); in experiment [5], -0.0079 (inactive); in experiment [6], 0.165 (inactive).

Regarding `COC(=O)C1=CC(c2ccc(CO)cc2)=CC(c2cccs2)N(C)C=C1C(=O)OC` (stereo unspecified), the figures for the composite z-score (in experiment [1]; in experiment [2]; with XIP peptide (Xip251-270)) were 0.765, 1.84 (inactive) and 0.302, respectively. In addition, the z-score in experiment [3] is -1.75; in experiment [4], -6.41 (inactive); in experiment [5] it was -0.261 (inactive); in experiment [6] it was -0.22 (inactive).

`COCCCNC(=O)[C@@]1(CCS(=O)(=O)c2ccccc2)N=C(c2ccc(OCCCO)cc2)O[C@H]1c1ccccc1CN=[N+]=[N-]`: the values for the composite z-score (in experiment [1]; in experiment [2]; with XIP peptide (Xip251-270)) were 2.42, 0.901 (inactive) and 0.67, respectively. Besides, the z-score in experiment [3] was -2.68; in experiment [4], -1.88 (inactive); in experiment [5] it was -1.07 (inactive); in experiment [6], -1.61 (inactive).

On to `COCCOC(=O)N1C(=O)[C@@]2(c3cc(C#CC4(O)CCCCCC4)ccc31)[C@H](c1ccccc1OCCO)N1[C@H](c3ccccc3)[C@H](c3ccccc3)OC(=O)[C@H]1[C@@H]2C(=O)Nc1nc2ccccc2s1`, for which the composite z-score in experiment [1] is 2.25; in experiment [2], 1.65 (inactive); in the experiment with XIP peptide (Xip251-270), 0.649. For the same molecule, the z-score in experiment [3] is -1.67; in experiment [4] it was 4.08 (inactive); in experiment [5], -0.201 (inactive); in experiment [6] it was -0.38 (inactive).

With `COc1ccc([Si](C)(C)[C@H]2[C@H](CCO)O[C@@]3(C(=O)N(Cc4ccc(N5C(=O)c6cccc7cccc5c67)cc4)c4ccccc43)[C@@H]2C)cc1`, the composite z-score in experiment [1] was 1.05; in experiment [2] it was 0.529 (inactive); in the experiment on XIP peptide (Xip251-270), 0.623. Besides, the z-score is -1.23 in experiment [3], -0.82 (inactive) in experiment [4], -1.48 (inactive) in experiment [5] and -1.39 (inactive) in experiment [6].

As to `CC(C)C(CO)N1C(=O)[C@@H]2[C@H]3C(=O)OCC=C[C@H]3OC23C=CCN(Cc2ccccc2)C(=O)[C@@H]13` (stereo partly specified), the composite z-score in experiment [1] was -1.44; in experiment [2] it was -0.433 (inactive); with XIP peptide (Xip251-270) it was -1.18. In addition, the z-score in experiment [3] was -0.383; in experiment [4], -2.93 (inactive); in experiment [5], -0.228 (inactive); in experiment [6], -0.647 (inactive).

Regarding `O=C(O)[C@H]1C[C@H]2C(=O)N[C@@H](Cc3ccccc3)C(=O)N2[C@H]1c1ccc(O)cc1`, the results for the composite z-score (in experiment [1]; in experiment [2]; in the experiment with XIP peptide (Xip251-270)) were 0.824, 0.3 (inactive) and 0.923, respectively. For the same molecule, the z-score in experiment [3] was -0.453; in experiment [4] it was -2.68 (inactive); in experiment [5] it was -0.119 (inactive); in experiment [6] it was -0.18 (inactive).

Regarding `C=C(COC)C(=O)CC[C@H](OC(=O)c1ccccc1-c1ccccc1C(=O)O)c1ccccc1OCCO`, the composite z-score was 0.737 in experiment [1], 1.43 (inactive) in experiment [2] and 0.356 in the experiment with XIP peptide (Xip251-270). Besides, the z-score in experiment [3] was -1.11; in experiment [4] it was -3.93 (inactive); in experiment [5], 0.269 (inactive); in experiment [6], -0.228 (inactive).

For the origin of these results see PubChem BioAssay.
